Screen size: about 39,000 compounds; about 1,500 (3.8%) were called active. The sample as a whole holds a higher share of actives than the screen did.
system: HSkMC (human skeletal muscle cells); assay: cytotoxicity call (relative viability < 0.9); conditions: 10 µM

SMILES | cytotoxicity call
COc1ccc(S(=O)(=O)N(C)C[C@H]2Oc3ccc(NS(=O)(=O)c4ccc(F)cc4)cc3CC(=O)N([C@@H](C)CO)C[C@@H]2C)cc1 | inactive
Cc1ccc(S(=O)(=O)Nc2ccc3c(c2)C(=O)N([C@@H](C)CO)C[C@H](C)[C@@H](CN(C)S(=O)(=O)c2ccc(F)cc2)OCCCC[C@@H](C)O3)cc1 | inactive
C[C@@H]1CN([C@H](C)CO)C(=O)c2cc(NC(=O)Nc3cccc4ccccc34)ccc2O[C@H]1CN(C)Cc1ccccc1 | inactive
CC(C)(C)S(=O)N1Cc2cc(C(=O)NCc3ccc4c(c3)OCO4)nc(-c3cccc(-c4cccc(F)c4)c3)c2[C@H]1CCO (stereo partly specified) | inactive
C[C@@H]1CN([C@H](C)CO)C(=O)c2cc(NS(=O)(=O)c3ccccc3)ccc2O[C@@H]1CN(C)Cc1ccc(-c2ccccc2)cc1 | inactive
C[C@@H]1CN([C@H](C)CO)C(=O)Cc2cc(NC(=O)Nc3ccc(C(F)(F)F)cc3)ccc2O[C@@H]1CN(C)Cc1ccccc1 | active
O=C(NO)c1cn(-c2cccc(C(=O)N3CCC4(CC3)C(=O)NCN4c3ccccc3)c2)nn1 | active
CCCC#Cc1cnc2c(c1)C(=O)N([C@H](C)CO)C[C@H](C)[C@@H](CN(C)C(=O)c1ccc3c(c1)OCO3)O2 | inactive
C[C@@H]1CN([C@@H](C)CO)C(=O)c2cc(NC(=O)Nc3ccc(C(F)(F)F)cc3)ccc2O[C@H]1CN(C)Cc1ccc(Oc2ccccc2)cc1 | active
C[C@@H]1CN([C@H](C)CO)C(=O)c2cc(NS(=O)(=O)c3ccc(Cl)cc3)ccc2O[C@@H](C)CCCCO[C@@H]1CN(C)Cc1ccc(Cl)c(Cl)c1 | inactive
COc1ccc(S(=O)(=O)Nc2ccc3c(c2)C(=O)N([C@@H](C)CO)C[C@H](C)[C@H](CN(C)C(=O)NC2CCCCC2)OCCCC[C@H](C)O3)cc1 | inactive
COc1ccc2c3c([nH]c2c1)[C@H](CO)N(C[C@]13CCN(CC1)Cc1cc(on1)-c1ccccc1)C(=O)Nc1ccc(cc1)F | active
Cc1c(-c2ccnn2C)cc(C(=O)NCc2ccc(S(C)(=O)=O)cn2)c(=O)n1-c1cccc(C(F)(F)F)c1 | inactive
CC(=O)N1Cc2cc(C(=O)NCc3cccc(F)c3)nc(-c3cccc(C4=CCCCC4)c3)c2[C@H]1CCO | active
C[C@@H]1CN([C@@H](C)CO)C(=O)c2cccc(NC(=O)Nc3ccc(C(F)(F)F)cc3)c2O[C@H]1CN(C)S(=O)(=O)c1ccc(Cl)cc1 | inactive
Cc1ccccc1S(=O)(=O)N1C[C@@H](O)COC[C@@H]2O[C@H](CC(=O)N3CCOCC3)CC[C@H]21 | inactive
O=C(NO)c1cccc(C(=O)N/N=C/c2cc(I)cc(I)c2O)c1 | inactive
COc1ccc(S(=O)(=O)Nc2ccc3c(c2)C(=O)N([C@H](C)CO)C[C@@H](C)[C@@H](CN(C)S(C)(=O)=O)O3)cc1 | inactive
Cc1noc(C)c1S(=O)(=O)N(C)C[C@H]1OCCCC[C@H](C)Oc2ccc(NC(=O)Nc3ccccc3)cc2C(=O)N([C@H](C)CO)C[C@H]1C | inactive
CN1CCN(C(=O)C[C@@H]2CC[C@H]3[C@@H](COC[C@@H](O)CN3C(=O)C3CCCC3)O2)CC1 | inactive
COc1ccc(S(=O)(=O)Nc2ccc3c(c2)C(=O)N([C@H](C)CO)C[C@H](C)[C@H](CN(C)Cc2ccc(Cl)c(Cl)c2)OCCCC[C@@H](C)O3)cc1 | inactive
C[C@@H]1CN([C@@H](C)CO)C(=O)c2cc(NC(=O)Nc3ccc(C(F)(F)F)cc3)ccc2O[C@@H](C)CCCCO[C@@H]1CN(C)CC1CCCCC1 | inactive

SMILES | cytotoxicity call
O=C(C[C@@H]1CC[C@H]2[C@@H](COC[C@H](O)CN2C(=O)Nc2cc(Cl)cc(Cl)c2)O1)N1CCOCC1 | inactive
C[C@H]1CN([C@@H](C)CO)C(=O)Cc2cc(NC(=O)Nc3ccc(C(F)(F)F)cc3)ccc2O[C@H]1CN(C)C(=O)Nc1ccccc1 | active
C=CCC[C@@H](Cc1ccc(F)cc1)C(=O)OC[C@H](Cc1c[nH]c2ccccc12)NC(=O)[C@H](CC=C)CC(=O)N(CCO)Cc1ccccc1 | inactive
CCCCCc1ccccn1 | inactive
C[C@H](CO)N1C[C@H](C)[C@H](CN(C)C(=O)C2CCC2)Oc2cc(C#Cc3ccncc3)ccc2S1(=O)=O | inactive
C[C@@H]1CN([C@H](C)CO)S(=O)(=O)c2ccc(-c3cncnc3)cc2O[C@H]1CN(C)C(=O)c1cccc(F)c1 | inactive
C[C@@H]1CN([C@H](C)CO)C(=O)c2cc(NC(=O)Cn3cnnn3)ccc2O[C@@H]1CN(C)S(C)(=O)=O | inactive
Cc1ccc(S(=O)(=O)N(C)C[C@@H]2Oc3ccc(NC(=O)CCCN(C)C)cc3CC(=O)N([C@@H](C)CO)C[C@H]2C)cc1 | inactive
Cn1cnc(S(=O)(=O)N2C[C@@H](O)COC[C@@H]3O[C@H](CC(=O)N4CCN(c5ccccc5)CC4)CC[C@H]32)c1 | inactive
Cc1noc(C)c1NC(=O)Nc1ccc2c(c1)C(=O)N([C@H](C)CO)C[C@H](C)[C@@H](CN(C)C(=O)Nc1ccc3c(c1)OCO3)OCCCC[C@H](C)O2 | inactive
Cc1ccc(S(=O)(=O)Nc2ccc3c(c2)C(=O)N([C@@H](C)CO)C[C@@H](C)[C@H](CN(C)Cc2ccc(C(F)(F)F)cc2)O3)cc1 | inactive
COc1ccc(NC(=O)Nc2ccc3c(c2)C(=O)N([C@@H](C)CO)C[C@@H](C)[C@@H](CN(C)Cc2ccc(C(F)(F)F)cc2)OCCCC[C@H](C)O3)cc1 | inactive
Cc1ccc(S(=O)(=O)Nc2ccc3c(c2)C(=O)N([C@H](C)CO)C[C@H](C)[C@@H](CN(C)Cc2ccc(C(F)(F)F)cc2)OCCCC[C@@H](C)O3)cc1 | inactive
CCCCCN1CC=C[C@]23O[C@@H]4/C=C/CCC(=O)N(C)[C@H](C)[C@@H](c5ccccc5)OC(=O)[C@@H]4[C@H]2C(=O)N(c2ccccc2Cl)[C@@H]3C1=O | inactive
C[C@H]1CCCCO[C@@H](CN(C)Cc2ccc(C(F)(F)F)cc2)[C@@H](C)CN([C@@H](C)CO)C(=O)c2cc(NC(=O)Nc3ccccc3)ccc2O1 | active
COc1ccc2c3c([nH]c2c1)[C@H](CO)N(C[C@]13CN(CC2CCCCC2)C1)C(=O)Nc1cccc(c1)F | active
COc1ccc(CN(C)C[C@H]2OCCCC[C@H](C)Oc3ccc(NS(=O)(=O)c4ccc(OC)cc4)cc3C(=O)N([C@@H](C)CO)C[C@@H]2C)cc1 | inactive
CN1CCN(C(=O)C[C@@H]2CC[C@H](NC(=O)Cc3ccccn3)[C@@H](CO)O2)CC1 | inactive
C[C@@H]1CN([C@@H](C)CO)C(=O)c2cc(NC(=O)Cc3ccccc3)ccc2O[C@@H](C)CCCCO[C@@H]1CN(C)C(=O)Nc1ccccc1 | inactive
C[C@@H]1CN([C@H](C)CO)C(=O)c2cccc(NC(=O)Nc3ccc(F)cc3)c2O[C@@H]1CN(C)Cc1ccc(-c2ccccc2)cc1 | inactive
Cc1ccc(S(=O)(=O)N(C)C[C@@H]2OCCCC[C@@H](C)Oc3ccc(NC(=O)CCC(F)(F)F)cc3C(=O)N([C@@H](C)CO)C[C@H]2C)cc1 | inactive
O=C(C[C@@H]1CC[C@@H]2NC[C@@H](O)COC[C@H]2O1)NCCN1CCCC1 | inactive

SMILES | cytotoxicity call
C[C@H](CO)N1C[C@H](C)[C@@H](CN(C)Cc2ccc(-c3ccccc3)cc2)Oc2ccc(NS(=O)(=O)c3ccc(Cl)cc3)cc2C1=O | active
C[C@@H]1CCCCO[C@H](CN(C)C(=O)Cc2ccccc2)[C@@H](C)CN([C@@H](C)CO)C(=O)c2cc(NC(=O)Nc3ccc(C(F)(F)F)cc3)ccc2O1 | inactive
C[C@H](CO)N1C[C@H](C)[C@H](CN(C)Cc2ccc(Cl)c(Cl)c2)Oc2ccc(NC(=O)Cc3ccccc3)cc2CC1=O | inactive
Cc1ccc(NC(=O)Nc2cc(C(F)(F)F)ccc2F)cc1Nc1ccc2c(c1)NC(=O)/C2=C\c1ccc[nH]1 | active
Cc1ccc(S(=O)(=O)Nc2ccc3c(c2)C(=O)N([C@@H](C)CO)C[C@@H](C)[C@@H](CN(C)Cc2ccc(-c4ccccc4)cc2)O3)cc1 | inactive
COc1cccc(-c2ccc3c(c2)O[C@H](CN(C)C(=O)C2CCOCC2)[C@H](C)CN([C@H](C)CO)S3(=O)=O)c1 | inactive
COc1ccc(S(=O)(=O)Nc2ccc3c(c2)CC(=O)N([C@H](C)CO)C[C@@H](C)[C@@H](CN(C)Cc2ccc(-c4ccccc4)cc2)O3)cc1 | active
C[C@@H]1CC=CC[C@H](c2ccc3c(c2)OCO3)NC(=O)[C@@H](Cc2ccccc2)N(C)C(=O)c2ccccc2O1 | inactive
C[C@@H]1CCCCO[C@H](CN(C)S(C)(=O)=O)[C@@H](C)CN([C@@H](C)CO)C(=O)c2cc(NS(=O)(=O)c3ccccc3)ccc2O1 | inactive
CC(C)NC(=O)Nc1ccc2c(c1)CC(=O)N([C@H](C)CO)C[C@H](C)[C@H](CN(C)S(=O)(=O)c1cn(C)cn1)O2 | inactive
C[C@@H]1CCCCO[C@H](CN(C)Cc2ccc3c(c2)OCO3)[C@H](C)CN([C@@H](C)CO)C(=O)c2cc(NC(=O)Nc3cccc4ccccc34)ccc2O1 | active
C[C@@H]1CN([C@H](C)CO)C(=O)Cc2cc(NC(=O)Cn3cnnn3)ccc2O[C@@H]1CN(C)Cc1ccccc1 | inactive
CNC(=O)Nc1ccc(-c2nc(N3C[C@H]4CC[C@@H](C3)O4)c3cnn(C4CCC5(CC4)OCCO5)c3n2)cc1 | active
C[C@H]1CCCCO[C@@H](CN(C)C(=O)Nc2ccc(F)cc2)[C@@H](C)CN([C@@H](C)CO)C(=O)c2cc(NS(=O)(=O)c3cccs3)ccc2O1 | inactive
C[C@@H]1CCCCO[C@@H](CN(C)Cc2ccc(Cl)c(Cl)c2)[C@H](C)CN([C@@H](C)CO)C(=O)c2cc(NC(=O)c3ccccc3)ccc2O1 | active
C[C@H](CO)N1C[C@H](C)[C@@H](CN(C)S(=O)(=O)c2ccc(Cl)cc2)OCc2cn(nn2)CCCC1=O | inactive
Cc1cc(C(C)(C)C)c(O)c(C(C)(C)C)c1 | active
C[C@@H]1CN([C@H](C)CO)C(=O)c2cc(NS(=O)(=O)c3cccs3)ccc2O[C@@H](C)CCCCO[C@@H]1CN(C)C(=O)c1ccccc1 | inactive
COc1ccc(S(=O)(=O)N(C)C[C@H]2Oc3ccc(N(C)C)cc3C(=O)N([C@@H](C)CO)C[C@@H]2C)cc1 | inactive
O=C(C[C@H]1CC[C@H]2[C@@H](COC[C@@H](O)CN2Cc2cc(F)ccc2F)O1)N[C@H]1CCN(Cc2ccccc2)C1 | inactive
O=C1CN(S(=O)(=O)Cc2ccccc2)C[C@@H]2[C@@H](c3ccc(C#Cc4ccc(F)cc4)cc3)[C@H](CO)N12 | inactive
Cc1noc(C)c1S(=O)(=O)Nc1ccc2c(c1)CC(=O)N([C@@H](C)CO)C[C@@H](C)[C@@H](CN(C)Cc1ccc(-c3ccccc3)cc1)O2 | inactive

— the antibiotic and cytotoxicity screens of Wong et al. (2023)
